Abs 340nm = absorbance at 340 nm. fold change at 10 µM. compound absorbance at 340 nm, fold over control. 65,000 tested, under 10 active. AID 708;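 active = at 10 µM dose, initial 340 nm absorbance at least 2 fold that of control wells; inactive = change under 2 fold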;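 also: initial absorbance extrapolated from kinetic A340 decline of NADH oxidation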
NADH enzymes = inhibitors of enzymes used to reach an NAD/NADH endpoint | coupled PK/LDH NADH assays, four targets | IC50, µM (doses to about 10 µM) | hit rate 0.02% among 65,000 | AID 774;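 active = single-dose screening hits from any of four coupled enzyme assays that gave an IC50 when retested across doses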;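 also: the DPM-DC format reads NADH fluorescence rather than 340 nm absorbance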
Spn DPM-DC inh = inhibitors of Streptococcus pneumoniae diphosphomevalonate decarboxylase; purified DPM-DC, PK/LDH coupled NADH fluorescence; calls only at 10 µM; hit rate 0.49% among 65,000; AID 556;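 active = the 320 compounds with the highest percent inhibition in the single-dose primary screen, excluding strongly autofluorescent ones, cut at about 32% in these data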;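 also: kinetic rate of NADH fluorescence loss reporting ADP formed by the decarboxylase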
PMK inhibit = S. pneumoniae PMK inhibition; purified PMK, PK/LDH-coupled NADH absorbance 340 nm; inhibition, % at 10 µM; hit rate 0.49% among 65,000; AID 539;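 active = top-ranked compounds by inhibition in the single 10 µM screen, taking a fixed number of the strongest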
Spn MK inh = inhibitors of Streptococcus pneumoniae mevalonate kinase; purified MK, PK/LDH-coupled NADH absorbance 340 nm; inhibition, % at 10 µM; hit rate 0.48% among 65,000;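 active = ranked among the strongest by inhibition in the single 10 µM screen, a fixed top-ranked set picked for dose follow-up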
Fluor 339 460 = intrinsic fluorescence of library compounds, ex339/em460 – biochemical, MLSMR library, data from DPM-DC assay, artefact control, profiling panel; compound autofluorescence, ex339/em460 nm, NADH buffer; stronger effect = higher value; 1 = no-compound wells, NADH background; fluorescence fold increase at 10 µM; hit rate 5.5% among 65,000; AID 709;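 active = at 10 µM, mean starting fluorescence two-fold or more over control wells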;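 also: signal is the first read of a kinetic run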
Each line names hits and unclear results; the compound was inactive in the other large screens. Most compounds without a hit are left out; they make up all but 6.5% or so of the library.

Cc1occc1-c1nnc(SCC(=O)N2CCOCC2)n1Cc1ccco1	PMK inhibit 27
CCN1CCc2c(sc3c2c(NCc2ccco2)nc2nnnn23)C1	Fluor 339 460 2.4
CCOc1ccc(N(CC(=O)NC2CCCC2)S(=O)(=O)c2c(C)[nH]c(=O)[nH]c2=O)cc1	none
Cc1nn(-c2ccccc2)c2sc(C(=O)O)cc12	none
COc1ccc(C(C)NC(=O)C2CCCO2)cc1OC (stereo unspecified)	none
O=c1[nH]c2cc3c(cc2cc1C(c1nnnn1Cc1ccccc1)N1CCCc2ccccc21)OCO3 (stereo unspecified)	none
Cc1cc(C)cc(N(CC(=O)N2CCn3c2nc2ccccc23)S(=O)(=O)c2c(C)noc2C)c1	none
COc1ccc(CCNc2c(C)c(C)nc3ncnn23)cc1	none
O=C(CSCSCC(=O)NCC1CCCO1)NCC1CCCO1 (stereo unspecified)	none
COc1ccc(C(=O)Nc2ccc3oc(-c4cccc(F)c4)nc3c2)cc1OC	Fluor 339 460 2.1 (not shown: Spn DPM-DC inh)
CC1(C)Cc2nc(N)c(C(=O)NCCO)cc2CO1	Fluor 339 460 2.26 (not shown: Spn DPM-DC inh)
Cc1cc(NC(=O)c2cc(-c3cccnc3)nc3c(C)c(C)ccc23)no1	Fluor 339 460 2.9
CCOC(=O)c1cnc2nc[nH]n2c1=O	none
COc1ccc(-c2nnc(NC(=O)C(C)C)s2)c(OC)c1	Fluor 339 460 2.1 (not shown: Spn DPM-DC inh)
COc1cccc(C2CC(c3ccccc3OC)n3nc(N)nc3N2)c1 (stereo unspecified)	none
Cn1cnnc1SCC(=O)c1cc2ccccc2oc1=O	none
COc1ccc(-c2c(N)nnc3c2[nH]c2ccccc23)cc1OC	Fluor 339 460 4.6 (not shown: Spn DPM-DC inh)
CCC(C)(C)NC(=O)CN(C(=O)CNS(=O)(=O)c1ccc(C)cc1)c1ccc2c(c1)OCCO2	none
CCn1cc(C(=O)NCc2ccc(Cl)cc2)c(=O)c2cc(S(=O)(=O)N3CCOCC3)ccc21	none
CCOC(=O)c1[nH]c2ccc(OCC)cc2c1NC(=O)CN1CCC2(CC1)OCCO2	Fluor 339 460 3.85 (not shown: Spn DPM-DC inh)
COCCCNc1oc(-c2ccccc2OC)nc1C#N	Fluor 339 460 3.9 (not shown: Spn DPM-DC inh)
O=C(Cc1ccccc1)Nc1ccc2oc(-c3ccncc3)nc2c1	Fluor 339 460 3.9 (not shown: Spn DPM-DC inh)
Cc1nnc(SCC(=O)NCc2ccc3c(c2)OCO3)[nH]c1=O	none
CS(=O)(=O)N(CC(=O)NCCSc1ccc(Cl)cc1)c1ccc2c(c1)OCO2	none
COc1ccc(S(=O)(=O)NCC2CCC(C(=O)N3CCC4(CC3)OCCO4)CC2)cc1 (stereo unspecified)	none
CC(C)C1Oc2ccccc2N(CC(=O)NCCCN2C(C)CCCC2C)C1=O (stereo unspecified)	Spn MK inh 47
COc1cc(NC(=O)Cn2c(-c3cncs3)nc3ccccc32)cc(OC)c1OC	none
Cc1ccc(-n2c(=O)c(C#N)cc3c(=O)n4ccccc4nc32)cc1	Fluor 339 460 3.3 (not shown: Spn DPM-DC inh)
C=CCSc1nnc(NC(=O)CSc2nc3ccccc3o2)s1	none
CCOc1ccccc1NC(=O)CCSc1nc2n[nH]c(C)c2c(=N)n1-c1ccccc1Cl	none
CC1Cc2ccccc2N1C(=O)C1CCCN(S(=O)(=O)c2cccc3nsnc23)C1 (stereo unspecified)	none
COc1ccc(-c2cc(C(F)(F)F)nc(N3CCOCC3)n2)cc1OC	none
CCn1c(=O)c2cc(C(=O)NCc3cccs3)sc2c2ccccc21	none
CC(C)CCn1c(Br)nc2c1c(=O)n(CC(N)=O)c(=O)n2C	none
CCN1c2ccccc2-c2nc3ccccc3n2C1c1ccccn1 (stereo unspecified)	Fluor 339 460 3.8 (not shown: Spn DPM-DC inh)
CCCN(CCO)Cc1ccc(F)c(Br)c1	none
COC(=O)C1=C(C)N=c2s/c(=C3\C(=O)Nc4ccccc43)c(=O)n2C1c1ccccc1 (stereo unspecified)	none
Cc1cccc(C2Nc3ccccc3C(=O)N2CCc2ccccc2)n1 (stereo unspecified)	Fluor 339 460 2.2 (not shown: Spn DPM-DC inh)
O=C(NC(=O)c1ccccc1)NC1(C(F)(F)F)OCCO1	none
CC1(C)C(C=C(Cl)Cl)C1C(=O)N1CCN(c2ccccc2)CC1 (stereo unspecified)	Spn DPM-DC inh active
CCn1c(SCC(=O)Nc2cc(OC)ccc2OC)nnc1C1CCCCC1	none
COc1ccccc1-c1coc2c(CN3CCN(C)CC3)c(O)ccc2c1=O	Fluor 339 460 2.2 (not shown: Spn DPM-DC inh)
CCOC(=O)N1CCN(C(=O)CN(c2ccc(OCc3ccccc3)cc2)S(C)(=O)=O)CC1	none
COCCCNc1oc(-c2ccccc2F)nc1C#N	Fluor 339 460 2.1 (not shown: Spn DPM-DC inh)
c1ccc2c(c1)nnn2Cc1nnc2sc(-c3ccc4c(c3)OCCO4)nn12	Spn DPM-DC inh active, Fluor 339 460 2.9
CCOc1ccc(-c2nnc(-c3ccco3)o2)cc1OCC	Fluor 339 460 3.7 (not shown: Spn DPM-DC inh)
C=CCn1c(NCc2ccccc2)nc2ccccc21	PMK inhibit 25
CCOc1ncccc1C(=O)Nc1ccc2c(C)cc(=O)oc2c1	Spn DPM-DC inh active, Fluor 339 460 2.2
COc1ccc(N2CCN(c3ccc(N)cc3C#N)CC2)cc1	none
COc1ccccc1-c1coc2c(CN3CCN(CCO)CC3)c(O)ccc2c1=O	Fluor 339 460 3 (not shown: Spn DPM-DC inh)
CC(C)c1ccccc1OCCCCCNCCO	none
CSCC[C@@H](C(=O)O)N1Cc2ccccc2C1=O	none
O=C1CC(N2CCC(c3nc4ccccc4s3)CC2)C(=O)N1 (stereo unspecified)	none
O=C(O)c1cc(-c2cccs2)nc2cc3c(cc12)OCCO3	Fluor 339 460 2.1 (not shown: Spn DPM-DC inh)
c1coc(-c2nc(-c3ccco3)c(-c3ccco3)nc2-c2ccco2)c1	Fluor 339 460 2.2 (not shown: Spn DPM-DC inh)
CCOc1cc2c(cc1OCC)C(c1cc(OC)c(O)c(OC)c1)NCC2 (stereo unspecified)	none
COc1cc(CN2CCC(C(=O)NC3CCCC3)CC2)ccc1O	Fluor 339 460 2 (not shown: Spn DPM-DC inh)
COC(=O)c1ccc(C(=O)OC)c(NC(=O)CCC(=O)O)c1	Fluor 339 460 2.1 (not shown: Spn DPM-DC inh)
CCOc1ccc(OCC)c(NC(=O)CN2CCN(C(=O)c3ccco3)CC2)c1	none
COC(=O)C1CCN(C(=O)COC(=O)CC(NC(N)=O)c2ccc(Cl)cc2)CC1 (stereo unspecified)	none
COc1ccc(OC)c(-c2nc(C(N)=O)c3[nH]c(=O)n(-c4ccc(F)cc4)c3n2)c1	none
C=C1CSc2nc(=O)c3c4c(sc3n21)CCC4	none
c1ccc(OCCCc2nc(-c3ccccn3)no2)cc1	none
O=S(=O)(Nc1cccc2ncccc12)c1cccs1	Spn DPM-DC inh active
CCC(C)C(NC(=O)OC(C)(C)C)C(=O)NCc1ccco1 (stereo unspecified)	none
CCC(=O)N(Cc1cc2cc(OC)ccc2[nH]c1=O)c1cccc(C)c1	Fluor 339 460 3
CCOC(=O)C1=C(NC(=O)c2ccc(Br)o2)Nc2ccccc2N=C1	PMK inhibit 36
COc1c(F)c(F)c(C(=O)Nc2ccc3oc(-c4ccncc4)nc3c2)c(F)c1F	none
COc1ccc(CC(=O)N(Cc2cc3cc(OC)ccc3[nH]c2=O)C(C)C)cc1	Fluor 339 460 2.6
